Reference: PubChem BioAssay
A number with no mark means an inactive call. The list shows a part of the results. Active and inactive are the calls of the source.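 The calls were made as follows, unless noted: active = inhibition above the mean over all tested compounds plus 3 SD, which no compound reached; inactive = the rest.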

Experiments:
[1] = test system: HIV-1 integrase (multimerization); experiment: HIV-1 IN multimer formation enhancers, counter-screen for LEDGF/p75 integration inhibitor project, biochemical, TR-FRET (AID 1053131; in the data active = activation above about 8.9%); conditions: TR-FRET HIV-1 integrase multimerization, at 7.7 µM, stronger effect = higher value
[2] = TR-FRET optical interference artefacts, confirmation, artefact control for LEDGF/p75-dependent integration inhibitor project, biochemical, HIV-1 IN multimerization (AID 1053135); conditions: TR-FRET optical interference counterscreen, at 7.7 µM, stronger effect = higher value;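 also: 0% = integrase with antibodies and DMSO and 100% = antibodies without integrase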
[3] = test system: HIV-1 integrase / human LEDGF/p75 complex; experiment: inhibitors of HIV-1 IN-LEDGF/p75 DNA integration, confirmation, biochemical, TR-FRET (AID 1053136; in the data active = inhibition above about 14%); conditions: TR-FRET LEDGF/p75-dependent HIV-1 integration, at 3.7 µM, stronger effect = higher value
[4] = target: Nuclear receptor coactivator 1 (Homo sapiens) (UniProt Q15788); experiment: SRC1 coactivator transcriptional activity inhibitors, confirmation, cell-based, luminescence, quadruplicate (AID 588820;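 active = mean inhibition above 46.68%, the untreated control wells mean plus 3 SD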;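 also: 0% = DMSO wells and 100% = gossypol 36 µM treated wells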); conditions: HEK293 GAL4-SRC1 luciferase reporter, at 3.6 µM, stronger effect = higher value
[5] = VP16 transactivation inhibitors, counter-screen for SRC1 inhibitor project, cell-based, luminescence, high throughput (AID 588824; in the data active = inhibition above about 25%); conditions: cell-based VP16 transactivation luciferase luminescence; at 3.6 µM; stronger effect = higher value
[6] = StAR promoter reporter inhibitors, counter-screen for LRH-1 inverse agonist project, cell-based, luminescence, high throughput (AID 651611; in the data active = inhibition above about 28%); conditions: StAR promoter luciferase reporter counterscreen, at 3.6 µM, stronger effect = higher value
[7] = target: Nuclear receptor subfamily 5 group A member 2 (Homo sapiens) (UniProt O00482); experiment: LRH-1 (NR5A2) inverse agonists, retest, confirmation, cell-based, luminescence (AID 651613; in the data active = inhibition above about 42%;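 also: HEK293T cells co-transfected with LRH-1 and StAR promoter luciferase reporter; 0% = vehicle wells and 100% = parental cells lacking receptor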); conditions: cell-based LRH-1 luciferase reporter, inverse agonism; at 3.6 µM; stronger effect = higher value
[8] = target: Steroidogenic factor 1 (Homo sapiens) (UniProt Q13285); experiment: SF1 (NR5A1) inverse agonists, counter-screen for LRH-1 inverse agonist project, cell-based, luminescence, high throughput (AID 651614; in the data active = inhibition above about 44%;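 also: cells cotransfected with StAR promoter reporter and SF1 expression vector; 0% = vehicle on cells with receptor and 100% = vehicle on cells lacking receptor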); conditions: cell-based SF1 luciferase reporter, at 3.6 µM, stronger effect = higher value
[9] = VP16 transactivation reporter inhibitors, counter-screen for LRH-1 inverse agonist project, cell-based, luminescence, high throughput (AID 651615; in the data active = inhibition above about 33%); conditions: Gal4-VP16 luciferase reporter cells, at 3.6 µM, stronger effect = higher value
[10] = STAT1 signaling activators, confirmation, cell-based, HTS, luciferase reporter (AID 1262;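 active = activation above a set limit carried over from the earlier primary STAT1 screen, cut at about 140% in these data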;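 also: simple ratio to median IFN-gamma plus DMSO wells so 0% means no light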); conditions: NIH 3T3 STAT1-luciferase reporter, IFN-gamma potentiation, luminescence; at 5.7 µM; stronger effect = higher value; 100% = IFN-gamma EC80 alone, no compound
[11] = NF-kB reporter activators, TNF-alpha stimulated, counter-screen for STAT1 activator project, cell-based, HEK293T, luciferase luminescence (AID 1306;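 active = activation above the mean of solvent-only control wells plus 3 SD, set per campaign, cut at about 130% in these data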;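 also: TNF-alpha given at a submaximal dose yielding about 80% of full reporter signal; values are well signal over median control so 100% means no change and 0% no light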); conditions: at 5.7 µM, stronger effect = higher value, 100% = TNF-alpha with vehicle only
[12] = target: Signal transducer and activator of transcription 3 (Homo sapiens) (UniProt P40763); experiment: STAT3 reporter activation by STAT1 hits, confirmation, counter-screen for STAT1 activator project, U3A cells, luciferase, luminescence (AID 1316;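 active = activation above the solvent-only control well mean plus 3 SD, set per plate batch, cut at about 110% in these data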;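 also: 0% = no luminescence and 100% = median IL-6 plus DMSO wells; higher means more STAT3 reporter activation so hits are non-selective activators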); conditions: IL-6, luminescence, at 5.7 µM, stronger effect = higher value, 100 = IL-6 alone, no compound effect, cells lack STAT1
[13] = test system: TLR4-MyD88 interaction (human), BLA complementation; experiment: TLR4-MyD88 association inhibitors, retest, confirmation, cell-based, HeLa CL3-4, BLA complementation, FRET ratio (AID 941;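 active = mean inhibition across three repeat runs above about 25% carried over from the earlier screen, limit read from the data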;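 also: plate controls were DMSO only for no effect and clavulanic acid blocking BLA at full dose for full effect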); conditions: CCF4 FRET ratio, at 8.4 µM, stronger effect = higher value
[14] = inhibitors of full-length beta-lactamase reporter, confirmation, artefact control for TLR4-MyD88 binding inhibitor project, cell-based, HeLa, full-length BLA, CCF4 FRET ratio (AID 1237;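 active = mean inhibition over three repeats above about 26% taken from the earlier screen, limit read from the data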;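 also: HeLa cells stably expressing beta-lactamase reporter as counterscreen for TLR4-MyD88 inhibitors; 0% = DMSO and 100% = clavulanic acid full inhibition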); conditions: at 8.4 µM, stronger effect = higher value
[15] = test system: Fam108b (Abhd17b) serine hydrolase [Mus musculus]; experiment: mouse Fam108b serine hydrolase inhibitors, confirmation, counter-screen for RBBP9 inhibitor project, biochemical, fluorescence polarization, triplicate (AID 1978;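 active = inhibition above a limit from the primary screen, the mean over all compounds plus 3 SD, cut at about 19% in these data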;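 also: 0% = median of active Fam108b wells and 100% = catalytically dead S170A mutant; inhibitors free the probe so polarization falls as inhibition rises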); conditions: recombinant Fam108b, FP-Rh probe fluorescence polarization; at 9.51 µM; stronger effect = higher value
[16] = target: Toll-like receptor 9 (Homo sapiens) (UniProt Q9NR96); experiment: TLR9-MyD88 association inhibitors, retest, confirmation, cell-based, CHO, BLA complementation, fluorescence, triplicate (AID 540250;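 active = mean inhibition across three repeats above about 21% taken from the earlier screen, limit read from the data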;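 also: blue over green emission ratio reports constitutive TLR9 MyD88 association via BLA complementation; 0% = DMSO vehicle wells and 100% = clavulanate BLA inhibitor wells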); conditions: CCF4 FRET ratio, at 4.98 µM, stronger effect = higher value
[17] = beta-lactamase reporter inhibitors in CHO cells, artefact control for TLR9-MyD88 binding inhibitor project, cell-based, fluorescence (AID 540251;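 active = mean inhibition above a 50% cutoff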;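 also: counterscreen of TLR9-MyD88 hits on CMV-driven BLA in CHO-K1 cells; 0% = DMSO alone and 100% = clavulanate blocking BLA; higher means less blue over green ratio so more BLA blockade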); conditions: CHO-BLA cells, CCF4 FRET ratio, at 4.98 µM, stronger effect = higher value
[18] = CHO cell viability loss – luminescence, single concentration, cytotoxicity control for TLR9-MyD88 binding inhibitor project (AID 588336; in the data active = inhibition above about 11%); conditions: TLR9-MyD88 CHO cells cytotoxicity, at 4.98 µM, stronger effect = higher value
[19] = target: Receptor-interacting serine/threonine-protein kinase 2 (Homo sapiens) (UniProt O43353); experiment: NOD2-RIPK2 binding disruptors, retest, confirmation, fluorescence, CHO cells, BLA complementation, triplicate (AID 624370;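 active = mean inhibition across replicates above a set limit taken from the earlier primary screen, cut at about 21% in these data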;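 also: 0% = DMSO-only wells and the high end = clavulanate BLA-blocked wells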); conditions: CCF4 FRET, at 4.98 µM, stronger effect = higher value
[20] = beta-lactamase reporter inhibitors in CHO cells, confirmation, artefact control for NOD2-RIPK2 interaction inhibitor project, cell-based, CHO-K1 CMV-bla, CCF4 FRET, fluorescence (AID 624371;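 active = mean inhibition above the low-control mean inhibition plus three low-control SD, cut at about 11% in these data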;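 also: 0% = DMSO only wells and 100% = clavulanate high control wells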); conditions: CCF4 FRET ratio, counterscreen, at 4.98 µM, stronger effect = higher value
[21] = target: Galanin receptor type 2 (Homo sapiens) (UniProt O43603); experiment: GALR2 antagonists, retest of hits, confirmation, cell-based (AID 866; in the data active = inhibition above about 27%;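 also: cells stimulated with galanin at about its EC80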); conditions: GALR2-expressing cells, antagonist mode, at 4 µM, stronger effect = higher value
[22] = inhibitors of NFAT-driven beta-lactamase reporter, confirmation, counter-screen for GALR2 antagonist project, CHO NFAT-bla cells, FRET readout (AID 867;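 active = inhibition above the mean inhibition across tested compounds plus 3 SD, cut at about 27% in these data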;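 also: 0% = 500 nM thapsigargin stimulated wells and 100% = unstimulated BSA only wells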); conditions: thapsigargin-stimulated, at 4.2 µM, stronger effect = higher value
[23] = target: Serine protease HTRA1 (Homo sapiens) (UniProt Q92743); experiment: HTRA1 protease inhibitors, retest, confirmation, biochemical, fluorescence polarization (AID 540248;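 active = mean inhibition over three repeats above a set limit taken from the earlier primary screen, cut at about 37% in these data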;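 also: 0% = HTRA1 with DMSO and 100% = wells lacking HTRA1; inhibitors block probe binding so polarization drops and inhibition rises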); conditions: recombinant HTRA1, FP-rhodamine activity-based probe, at 5.96 µM, stronger effect = higher value

Sequence of Steroidogenic factor 1 (Homo sapiens) (Q13285 whole entry, looked up, the tested form may be a part): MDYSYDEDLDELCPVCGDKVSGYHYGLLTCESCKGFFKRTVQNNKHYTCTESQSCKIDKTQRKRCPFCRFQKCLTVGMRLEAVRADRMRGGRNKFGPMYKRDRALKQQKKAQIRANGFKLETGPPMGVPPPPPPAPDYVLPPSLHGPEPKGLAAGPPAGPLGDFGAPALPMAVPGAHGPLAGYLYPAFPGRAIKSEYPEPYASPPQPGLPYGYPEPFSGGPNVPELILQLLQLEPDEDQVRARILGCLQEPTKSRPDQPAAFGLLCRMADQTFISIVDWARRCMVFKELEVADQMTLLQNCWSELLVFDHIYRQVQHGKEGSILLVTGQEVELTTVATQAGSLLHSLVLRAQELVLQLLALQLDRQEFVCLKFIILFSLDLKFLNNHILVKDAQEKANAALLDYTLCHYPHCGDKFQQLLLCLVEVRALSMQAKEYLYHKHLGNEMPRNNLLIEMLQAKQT
Sequence of Galanin receptor type 2 (Homo sapiens) (O43603 whole entry, looked up): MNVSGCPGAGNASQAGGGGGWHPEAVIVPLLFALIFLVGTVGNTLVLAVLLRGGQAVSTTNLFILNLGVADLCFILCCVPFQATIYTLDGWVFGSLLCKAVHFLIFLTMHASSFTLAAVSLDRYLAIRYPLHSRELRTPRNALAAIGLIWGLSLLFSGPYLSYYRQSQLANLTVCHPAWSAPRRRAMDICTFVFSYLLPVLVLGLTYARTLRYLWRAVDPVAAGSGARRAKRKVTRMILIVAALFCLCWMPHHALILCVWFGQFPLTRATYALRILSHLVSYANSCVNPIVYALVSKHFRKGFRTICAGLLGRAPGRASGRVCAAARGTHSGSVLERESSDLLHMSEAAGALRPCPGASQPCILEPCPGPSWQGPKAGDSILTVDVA
Sequence of Nuclear receptor subfamily 5 group A member 2 (Homo sapiens) (O00482 whole entry, looked up): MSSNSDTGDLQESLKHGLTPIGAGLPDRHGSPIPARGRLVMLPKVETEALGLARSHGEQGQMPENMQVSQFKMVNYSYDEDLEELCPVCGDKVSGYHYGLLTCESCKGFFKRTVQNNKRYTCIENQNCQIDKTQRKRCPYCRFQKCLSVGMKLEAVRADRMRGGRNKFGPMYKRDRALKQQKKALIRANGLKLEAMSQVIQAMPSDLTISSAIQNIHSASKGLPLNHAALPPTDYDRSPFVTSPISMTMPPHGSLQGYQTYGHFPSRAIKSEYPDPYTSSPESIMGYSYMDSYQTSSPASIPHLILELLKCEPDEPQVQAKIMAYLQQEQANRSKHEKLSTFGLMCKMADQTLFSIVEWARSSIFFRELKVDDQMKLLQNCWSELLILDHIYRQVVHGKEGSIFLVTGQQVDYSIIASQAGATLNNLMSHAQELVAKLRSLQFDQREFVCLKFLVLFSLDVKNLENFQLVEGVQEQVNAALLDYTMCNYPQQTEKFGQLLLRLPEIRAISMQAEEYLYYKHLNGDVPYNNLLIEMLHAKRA
Sequence of Nuclear receptor coactivator 1 (Homo sapiens) (Q15788 whole entry, looked up, the tested form may be a part): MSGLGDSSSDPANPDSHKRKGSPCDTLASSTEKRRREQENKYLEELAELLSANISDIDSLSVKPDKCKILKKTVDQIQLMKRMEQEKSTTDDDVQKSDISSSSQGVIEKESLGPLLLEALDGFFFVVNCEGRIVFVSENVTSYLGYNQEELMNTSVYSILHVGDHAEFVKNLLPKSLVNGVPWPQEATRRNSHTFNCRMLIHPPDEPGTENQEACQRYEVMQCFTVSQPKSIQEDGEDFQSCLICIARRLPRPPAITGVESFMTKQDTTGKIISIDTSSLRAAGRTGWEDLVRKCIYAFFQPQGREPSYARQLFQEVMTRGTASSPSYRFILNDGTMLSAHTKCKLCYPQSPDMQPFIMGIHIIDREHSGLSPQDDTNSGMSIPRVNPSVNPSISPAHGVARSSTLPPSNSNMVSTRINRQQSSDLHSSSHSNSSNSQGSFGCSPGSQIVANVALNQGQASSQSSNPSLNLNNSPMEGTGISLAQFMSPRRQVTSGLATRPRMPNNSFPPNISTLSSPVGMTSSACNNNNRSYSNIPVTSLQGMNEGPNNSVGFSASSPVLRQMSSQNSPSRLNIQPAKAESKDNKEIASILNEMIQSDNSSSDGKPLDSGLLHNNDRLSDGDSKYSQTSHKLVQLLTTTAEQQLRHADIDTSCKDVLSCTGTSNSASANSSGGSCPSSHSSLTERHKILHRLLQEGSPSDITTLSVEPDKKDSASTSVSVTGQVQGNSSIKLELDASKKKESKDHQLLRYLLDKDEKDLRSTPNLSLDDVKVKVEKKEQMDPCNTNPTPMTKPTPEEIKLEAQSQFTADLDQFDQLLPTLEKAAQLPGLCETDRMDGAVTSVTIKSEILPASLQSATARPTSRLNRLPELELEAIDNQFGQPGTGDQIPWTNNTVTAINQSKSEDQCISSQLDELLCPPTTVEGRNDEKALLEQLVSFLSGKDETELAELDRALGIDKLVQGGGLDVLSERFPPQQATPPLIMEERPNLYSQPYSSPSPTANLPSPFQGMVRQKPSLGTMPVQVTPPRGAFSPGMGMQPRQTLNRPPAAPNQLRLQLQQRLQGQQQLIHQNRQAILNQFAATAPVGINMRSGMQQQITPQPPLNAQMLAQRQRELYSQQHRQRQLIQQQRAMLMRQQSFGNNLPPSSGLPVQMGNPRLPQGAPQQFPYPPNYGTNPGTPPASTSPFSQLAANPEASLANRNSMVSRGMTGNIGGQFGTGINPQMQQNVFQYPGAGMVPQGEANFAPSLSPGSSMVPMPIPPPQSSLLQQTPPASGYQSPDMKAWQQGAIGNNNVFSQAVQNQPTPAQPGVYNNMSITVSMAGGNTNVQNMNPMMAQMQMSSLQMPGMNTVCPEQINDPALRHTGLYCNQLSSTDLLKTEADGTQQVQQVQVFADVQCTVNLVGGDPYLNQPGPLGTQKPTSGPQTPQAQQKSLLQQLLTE
Sequence of Receptor-interacting serine/threonine-protein kinase 2 (Homo sapiens) (O43353 whole entry, looked up): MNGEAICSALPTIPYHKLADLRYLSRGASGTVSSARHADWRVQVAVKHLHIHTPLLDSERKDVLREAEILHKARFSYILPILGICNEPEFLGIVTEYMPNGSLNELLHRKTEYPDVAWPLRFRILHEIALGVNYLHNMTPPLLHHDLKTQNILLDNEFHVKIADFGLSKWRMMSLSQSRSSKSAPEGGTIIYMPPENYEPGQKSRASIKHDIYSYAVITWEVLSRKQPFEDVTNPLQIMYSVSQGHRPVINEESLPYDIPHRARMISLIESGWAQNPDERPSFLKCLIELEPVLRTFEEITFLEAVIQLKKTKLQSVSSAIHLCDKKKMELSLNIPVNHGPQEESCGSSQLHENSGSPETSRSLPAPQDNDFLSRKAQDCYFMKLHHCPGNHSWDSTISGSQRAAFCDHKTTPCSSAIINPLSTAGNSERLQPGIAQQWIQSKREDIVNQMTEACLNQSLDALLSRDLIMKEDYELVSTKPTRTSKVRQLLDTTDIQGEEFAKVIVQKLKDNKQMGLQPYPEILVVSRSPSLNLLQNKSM
Sequence of Toll-like receptor 9 (Homo sapiens) (Q9NR96 whole entry, looked up): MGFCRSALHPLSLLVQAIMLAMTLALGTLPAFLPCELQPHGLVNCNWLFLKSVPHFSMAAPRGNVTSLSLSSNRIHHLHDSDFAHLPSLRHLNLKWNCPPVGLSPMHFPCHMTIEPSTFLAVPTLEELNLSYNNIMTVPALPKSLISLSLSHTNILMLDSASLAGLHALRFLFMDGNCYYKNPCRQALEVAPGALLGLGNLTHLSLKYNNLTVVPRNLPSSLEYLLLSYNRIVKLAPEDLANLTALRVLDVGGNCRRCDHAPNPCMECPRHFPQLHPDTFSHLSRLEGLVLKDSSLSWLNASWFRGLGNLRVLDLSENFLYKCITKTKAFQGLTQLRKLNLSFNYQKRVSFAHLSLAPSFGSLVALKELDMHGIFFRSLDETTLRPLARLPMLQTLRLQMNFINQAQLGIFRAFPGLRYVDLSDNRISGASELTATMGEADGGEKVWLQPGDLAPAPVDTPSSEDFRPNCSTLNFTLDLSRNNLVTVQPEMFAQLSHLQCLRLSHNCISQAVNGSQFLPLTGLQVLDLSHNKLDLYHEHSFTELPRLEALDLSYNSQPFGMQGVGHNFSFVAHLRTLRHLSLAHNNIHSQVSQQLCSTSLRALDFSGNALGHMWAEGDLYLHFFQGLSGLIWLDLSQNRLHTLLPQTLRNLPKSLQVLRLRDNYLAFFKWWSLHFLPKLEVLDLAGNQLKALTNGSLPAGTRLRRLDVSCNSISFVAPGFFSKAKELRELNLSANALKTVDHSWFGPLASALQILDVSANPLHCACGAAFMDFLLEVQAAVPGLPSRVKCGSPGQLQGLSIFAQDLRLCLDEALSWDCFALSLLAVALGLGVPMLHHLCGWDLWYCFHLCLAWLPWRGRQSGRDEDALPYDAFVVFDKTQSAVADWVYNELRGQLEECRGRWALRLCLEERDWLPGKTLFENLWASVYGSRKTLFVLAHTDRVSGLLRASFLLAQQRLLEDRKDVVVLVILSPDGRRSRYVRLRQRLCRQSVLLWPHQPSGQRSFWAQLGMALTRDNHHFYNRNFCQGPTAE

Q: Which activation [1] does the source give for `CN(CC(=O)Nc1ccc(S(=O)(=O)N2CCCC2)cc1)Cc1ccc(Cl)c(Cl)c1` here?
A: 3.77%

Q: And the inhibition [2]?
A: -13.1%

Q: And the inhibition [3]?
A: 5.4%

Q: With `COc1cc(/C=C2\CCCc3c2nc2ccccc2c3C(=O)O)cc(Cl)c1O` as the compound, how does the activation [1] read?
A: -1.15%

Q: And the inhibition [2]?
A: 5.85%

Q: And the inhibition [3]?
A: -2.25%

Q: Which results are given for `Cc1ccc(C(=O)NC(=S)Nc2ccc3[nH]c(=O)[nH]c3c2)cc1C`?
A: activation [1]: -3.75%; inhibition [2]: 19%; inhibition [3]: 14.8% (active)

Q: For `Cc1sc2nc(SCC(=O)c3ccc(O)c(O)c3)n(Cc3ccco3)c(=O)c2c1C`, which activation [1] is on record?
A: 8.33%

Q: And the inhibition [2]?
A: -41.9%

Q: What about the inhibition [3] of the same compound?
A: 39.2% (active)

Q: With `COc1ccc2[nH]c3c(C)c4cc[n+](C)cc4c(C)c3c2c1` as the compound, how does the inhibition [4] read?
A: 27.3%

Q: What about the inhibition [5] of the same compound?
A: 45% (active)

Q: And the inhibition [6]?
A: 49.8% (active)

Q: And the inhibition [7]?
A: 103% (active)

Q: And the inhibition [8]?
A: 51.9% (active)

Q: And the inhibition [9]?
A: 75% (active)

Q: What about the activation [1] of the same compound?
A: 9.5% (active)

Q: And the inhibition [2]?
A: -47.7%

Q: And the inhibition [3]?
A: 42.7% (active)

Q: With `CC(=O)Nc1cccc(-c2cnc3ccccc3n2)c1` as the compound, how does the activation (% of control) [10] read?
A: 165% (active)

Q: What about the activation (% of control) [11] of the same compound?
A: 126%

Q: What about the activation (% of control) [12] of the same compound?
A: 101%

Q: Which inhibition [13] does the source give for `Cc1cccc(COc2ccccc2/C=N/Nc2ccc([N+](=O)[O-])cc2)c1` here?
A: 16.9%

Q: And the inhibition [14]?
A: 36.9% (active)

Q: And the inhibition [15]?
A: 9.96%

Q: And the inhibition [16]?
A: 20.3%

Q: What about the inhibition [17] of the same compound?
A: 23.3%

Q: What about the inhibition [18] of the same compound?
A: -1.39%

Q: And the inhibition [19]?
A: 44.2% (active)

Q: And the inhibition [20]?
A: 50.4% (active)

Q: With `CCc1ccc2c(c1)C1(NN=C(c3ccccc3)S1)C(=O)N2` (configuration not stated) as the compound, how does the inhibition [21] read?
A: 24.4%

Q: What about the inhibition [22] of the same compound?
A: 24.7%

Q: And the inhibition [13]?
A: 13.3%

Q: What about the inhibition [14] of the same compound?
A: 19.7%

Q: What about the inhibition [23] of the same compound?
A: 63.9% (active)
